Measured values taken from the OligoGym collection.

Target: ACCN2
Experiment: pooled miR-30 sensor sort-seq; sequence = guide strand
Details: shRNA
Note: reference of the scale not given here.

Sequence | sensor-assay potency score (higher = more potent)
TTTTCCTCGTCGGCACAGCTTG | -1.19
TCGGTCGTAGAACTCACGCATG | -0.983
ATAGCGTGTGAAGACCACCTTG | -0.485
TCAGATTTGTTGAACTTCTTGG | 1.11
TTTGTCCTGCAGTATCTCCAGC | -1.1
TCGTTGAGGTTGCACAGCGTGA | -1.57
TTCAATGGTCTCATAGTTGAGG | -0.393
TGAACTTATAGGTATCAGGATG | -1.02
TTTGCTGGGGATCTTGACCATG | -1.14
TGGATCTGCACTTTGATGCCTG | -0.178
TTGCACAGCGTGACAGCAGGGA | 0.305
TTCATCCTGACTATGGATCTGC | 0.145

Target: ACCN3
Experiment: as above
Details: shRNA

Sequence | sensor-assay potency score (higher = more potent)
TATCCCAGGACCTTGTCTCGGA | -0.411
TTGTCTCGGAACACCTCACAGA | -0.903
TGTAGCACTTTCCCATCCGGGT | -0.708
TAGCACTTTCCCATCCGGGTGA | 0.401
TTTCTCGCTCATCCAGGGCAGT | -1.12
TGTAGTAGCGCACCCTCTCAGC | -1.06
TAAATGTGTAGCACTTTCCCAT | -0.325
TTGCACAGGGTGACAGCCGGGA | -0.486
TAGTAGTGGTGAGCAGCTCTGC | -0.938
TTCGGCAGCCGCACTTCCGAGC | -1.09

Target: ACOT1
Experiment: as above
Details: shRNA

Sequence | sensor-assay potency score (higher = more potent)
TTTTACCTCAGGATGACTGAGC | -0.46
TCGCACGTCGCGCTTCACCAGC | -1.56
AACATGTCCACAATGCCAGGAA | -0.319
TACCTCAGGATGACTGAGCAAG | -0.802
AGCTCTTCTGGTCAGGTCCTTC | -1.49
ATCTTTGGTCACCTTGATGCGA | -0.779
ATTCGCACCGGTTCGTCCCAGC | -0.912
TGAGCAAGTAGTTCACAGCTTC | -0.12
TAGCGCTCGTGCCGCACCCGGC | -1.32
TTCATAGTTATAGTAAGCCAGA | -1.24
AGTTGTGGTCATCCTGACCTAC | -1.25
TTGTAGCGTAAGGTTCCCCCAA | -1.03

Target: ACOT6
Experiment: as above
Details: shRNA

Sequence | sensor-assay potency score (higher = more potent)
TAGTGATTTTTACTTTTCCTAG | -1.27
TTGATAAGTACAGTGGCTGTGA | 0.402
TTGGTGATTGTGTTCCTCCAGT | -0.204
TATCCTTGTAATGTAGAGGAGC | -0.764
TTCTGGGTAACAGATTATCTGG | -1.27
TTTAGGAATAATCATATCCTTG | -0.802
